Results reported in PubChem BioAssay (Tox21).
Results filed as inconclusive are left out. The source made the active and inactive calls. Unless noted, calls come from the whole dose curve; as a rule, active = well fitted curve in the direction sought with a large enough effect in the repeat runs; inconclusive = weak or mixed curves; inactive = no such curve, though single readings can be large; an effect the other way counts as inactive or inconclusive.

What was measured:
[1] = qHTS assay to identify small molecule antagonists of the estrogen receptor alpha (ER-alpha) signaling pathway using the BG1 cell line in the presence of 0.1 nM 17-beta-estradiol - cell viability counter screen (AID 1259241); note: nearly all actives have a fitted effect of over 40% in size
Outline: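 Cells were plated and left 24 hr, compounds in DMSO were pinned in, 17beta-estradiol was added to 0.1 nM final, and after 22 hr CellTiter-Fluor reagent was added for 30 min before fluorescence was read.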

[2] = qHTS assay to identify small molecule antagonists of the androgen receptor (AR) signaling pathway using the MDA cell line in the presence of 0.5 nM R1881 - cell viability counter screen (AID 1259242); note: nearly all actives have a fitted effect of over 45% in size
Outline: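 qHTS format. MDA-kb2 (MMTV-luc, AR/GR responsive) + cpd + 0.5 nM R1881 final, 16 hr 37C/0% CO2 → CellTiter-Fluor 30 min → fluorescence intensity.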

[3] = molecular target: Estrogen receptor (Homo sapiens) (UniProt P03372); experiment: qHTS assay to identify small molecule antagonists of the estrogen receptor alpha (ER-alpha) signaling pathway using the BG1 cell line in the presence of 0.1 nM 17-beta-estradiol (AID 1259244); note: nearly all actives have a fitted effect of over 50% in size; note: potency is the fitted concentration of half-maximal effect
Sequence of Estrogen receptor (Homo sapiens) (P03372 whole entry, looked up): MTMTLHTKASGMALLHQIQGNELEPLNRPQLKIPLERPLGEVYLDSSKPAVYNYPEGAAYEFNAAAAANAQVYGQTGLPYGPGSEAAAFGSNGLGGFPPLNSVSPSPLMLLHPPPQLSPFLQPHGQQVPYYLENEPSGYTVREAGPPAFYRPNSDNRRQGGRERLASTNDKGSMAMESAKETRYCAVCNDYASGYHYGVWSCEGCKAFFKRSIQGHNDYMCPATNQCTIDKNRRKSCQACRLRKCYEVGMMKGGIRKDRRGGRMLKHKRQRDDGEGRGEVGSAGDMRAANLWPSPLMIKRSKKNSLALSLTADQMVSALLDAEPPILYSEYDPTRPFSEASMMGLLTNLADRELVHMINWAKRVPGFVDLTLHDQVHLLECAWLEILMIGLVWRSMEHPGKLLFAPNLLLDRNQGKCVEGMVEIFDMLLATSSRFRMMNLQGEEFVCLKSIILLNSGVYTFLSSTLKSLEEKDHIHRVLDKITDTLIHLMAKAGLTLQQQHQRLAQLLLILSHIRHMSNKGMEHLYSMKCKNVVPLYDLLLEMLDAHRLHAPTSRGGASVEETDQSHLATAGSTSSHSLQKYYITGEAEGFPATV
Outline: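 Reporter is a stably transfected luciferase under four estrogen responsive elements in VM7Luc4E2 cells expressing native full-length ER-alpha; inhibition of 0.1 nM (final) 17beta-estradiol-driven signal over 22 h is read by luminescence.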

[4] = qHTS assay to identify small molecule HDAC inhibitors (AID 1259364);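 note: wild-type HCT-116 cells with endogenous class I/II HDAC activity; top concentration of the series differs between compounds; nearly all actives have a fitted effect of over 45% in size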
Outline: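 Quantitative high-throughput format: overnight-seeded HCT-116 cells got compounds for 2 hr at 37C; HDAC-Glo I/II reagent added, 30 min RT, luminescence measured.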

[5] = qHTS assay to identify small molecule HDAC inhibitors - cell viability counter screen (AID 1259365); note: series mostly up to about 92 µM; nearly all actives have a fitted effect of over 50% in size
Outline: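 Counter screen in wild-type HCT-116 cells: compounds dissolved in DMSO are pin-transferred onto overnight-plated cells and left 2hr at 37C. ATP-based CellTiter-Glo luminescence then measures viable cells.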

[6] = qHTS assay to identify small molecule antagonists of the sonic hedgehog signaling (Shh) pathway - cell viability counter screen (AID 1259367); note: nearly all actives have a fitted effect of over 55% in size
Outline: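 Tox21 library chemicals were tested on a Gli1-Luc NIH/3T3 clone (2,000 cells/well) stimulated by conditioned medium; viability was quantified as fluorescence from CellTiter-Fluor reagent added at 23 hr.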

[7] = qHTS assay to identify small molecule agonists of the sonic hedgehog signaling (Shh) pathway (AID 1259368; calls by dose curve;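 note: NIH/3T3-derived 3T3Gli1-Luc cells carrying a stable Gli1-driven firefly luciferase reporter; series mostly up to about 92 µM; nearly all actives have a fitted effect of over 15% in size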)
Outline: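 Quantitative high-throughput format using a Gli1-driven firefly luciferase reporter line derived from NIH/3T3 cells. After a 24 hr compound treatment at 37 C and 5% CO2, luminescence reported Gli1 response element activity.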

[8] = qHTS assay to identify small molecule antagonists of the sonic hedgehog signaling (Shh) pathway (AID 1259369; calls by dose curve; note: nearly all actives have a fitted effect of over 45% in size; note: potency is the fitted concentration of half-maximal effect)
Outline: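 Stable Gli1-Luc reporter NIH/3T3 clone; quantitative HTS in stimulated mode with conditioned medium. Luminescence measured after 24hr compound treatment at 37 C.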

[9] = qHTS assay to identify small molecule agonists of the androgen receptor (AR) signaling pathway in the presence of an antagonist - cell viability counter screen (AID 1259379);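 note: MDA-kb2 human breast cancer cells carrying an MMTV luciferase reporter; series mostly up to about 92 µM; nearly all actives have a fitted effect of over 25% in size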
Outline: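 Nilutamide-containing (3.0uM final) MDA-kb2 cultures, 3,000 cells/well, were treated with compounds across 15 concentrations. After 16 hr at 37C with no CO2, cell viability was determined by CellTiter-Fluor fluorescence in the luciferase assay wells.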

[10] = qHTS assay to identify small molecule agonists of the estrogen receptor beta (ER-beta) signaling pathway - cell viability counter screen (AID 1259380); note: nearly all actives have a fitted effect of over 30% in size
Outline: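 Steps: plate ER-beta-UAS-bla HEK293T cells, rest 6 hr; add compounds in DMSO; incubate 16 hr at 37C, 5% CO2; add FRET substrate 2 hr; add CellTiter-Glo, wait 30 min at room temperature; read luminescence.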

[11] = molecular target: Androgen receptor (Homo sapiens) (UniProt P10275); experiment: qHTS assay to identify small molecule agonists of the androgen receptor (AR) signaling pathway in the presence of an antagonist (AID 1259381; calls by dose curve; note: nearly all actives have a fitted effect of over 15% in size)
Sequence of Androgen receptor (Homo sapiens) (P10275 whole entry, looked up): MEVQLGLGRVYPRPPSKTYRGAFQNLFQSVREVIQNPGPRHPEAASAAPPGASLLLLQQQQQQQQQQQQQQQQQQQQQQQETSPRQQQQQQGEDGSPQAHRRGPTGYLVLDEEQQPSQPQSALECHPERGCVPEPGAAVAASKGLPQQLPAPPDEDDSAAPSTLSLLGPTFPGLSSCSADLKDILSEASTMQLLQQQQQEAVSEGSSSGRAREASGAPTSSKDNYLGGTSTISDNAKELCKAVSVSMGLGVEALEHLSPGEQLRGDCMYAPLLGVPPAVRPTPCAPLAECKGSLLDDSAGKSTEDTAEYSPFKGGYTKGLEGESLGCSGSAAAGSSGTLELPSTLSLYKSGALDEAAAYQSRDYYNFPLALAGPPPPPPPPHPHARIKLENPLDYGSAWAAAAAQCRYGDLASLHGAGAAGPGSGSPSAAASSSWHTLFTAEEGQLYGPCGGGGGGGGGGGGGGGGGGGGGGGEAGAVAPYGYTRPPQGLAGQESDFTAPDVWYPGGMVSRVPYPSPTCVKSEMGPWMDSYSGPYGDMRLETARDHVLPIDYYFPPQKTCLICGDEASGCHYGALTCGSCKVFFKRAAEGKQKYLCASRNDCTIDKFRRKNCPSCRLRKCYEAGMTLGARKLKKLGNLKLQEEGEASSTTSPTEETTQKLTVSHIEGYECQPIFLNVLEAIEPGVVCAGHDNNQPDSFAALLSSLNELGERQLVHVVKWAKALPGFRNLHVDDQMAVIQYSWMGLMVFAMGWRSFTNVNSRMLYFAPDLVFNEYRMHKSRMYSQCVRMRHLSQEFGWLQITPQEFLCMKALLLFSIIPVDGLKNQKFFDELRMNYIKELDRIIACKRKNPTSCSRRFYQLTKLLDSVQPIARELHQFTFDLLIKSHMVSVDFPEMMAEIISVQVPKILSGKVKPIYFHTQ
Outline: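 Reporter-gene luminescence from MDA-kb2 cells exposed 16hr at 37C (0% CO2) to 15-point compound titrations with 3.0uM final nilutamide as AR antagonist.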

[12] = qHTS assay to identify small molecule antagonists of the estrogen receptor beta (ER-beta) signaling pathway - cell viability counter screen (AID 1259382); note: series mostly up to about 92 µM; nearly all actives have a fitted effect of over 55% in size
Outline: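 Viability is scored by CellTiter-Glo luminescence (30 min, room temperature) in ER-beta-UAS-bla HEK293T wells already read for reporter fluorescence. Compound exposure lasts 16 hr at 37C alongside 1nM 17-beta-estradiol in charcoal-stripped serum medium.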

[13] = qHTS assay to identify small molecule agonists or antagonists of the thyroid stimulating hormone receptor (TSHR) signaling pathway - wild type cell line counter screen (AID 1259384; calls by dose curve)
Outline: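 Wild-type Hek293 cells, 800/well, 18 h at 37C, then compound with Ro20-1724 for 30 min RT. cAMP by HTRF (cAMP-d2/anti-cAMP cryptate), 1 h RT, fluorescence read. 15 concentrations, triplicates.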

[14] = molecular target: Thyrotropin receptor (Homo sapiens) (UniProt P16473); experiment: qHTS assay to identify small molecule antagonists of the thyroid stimulating hormone receptor (TSHR) signaling pathway (AID 1259385; calls by dose curve; note: nearly all actives have a fitted effect of over 20% in size)
Sequence of Thyrotropin receptor (Homo sapiens) (P16473 whole entry, looked up): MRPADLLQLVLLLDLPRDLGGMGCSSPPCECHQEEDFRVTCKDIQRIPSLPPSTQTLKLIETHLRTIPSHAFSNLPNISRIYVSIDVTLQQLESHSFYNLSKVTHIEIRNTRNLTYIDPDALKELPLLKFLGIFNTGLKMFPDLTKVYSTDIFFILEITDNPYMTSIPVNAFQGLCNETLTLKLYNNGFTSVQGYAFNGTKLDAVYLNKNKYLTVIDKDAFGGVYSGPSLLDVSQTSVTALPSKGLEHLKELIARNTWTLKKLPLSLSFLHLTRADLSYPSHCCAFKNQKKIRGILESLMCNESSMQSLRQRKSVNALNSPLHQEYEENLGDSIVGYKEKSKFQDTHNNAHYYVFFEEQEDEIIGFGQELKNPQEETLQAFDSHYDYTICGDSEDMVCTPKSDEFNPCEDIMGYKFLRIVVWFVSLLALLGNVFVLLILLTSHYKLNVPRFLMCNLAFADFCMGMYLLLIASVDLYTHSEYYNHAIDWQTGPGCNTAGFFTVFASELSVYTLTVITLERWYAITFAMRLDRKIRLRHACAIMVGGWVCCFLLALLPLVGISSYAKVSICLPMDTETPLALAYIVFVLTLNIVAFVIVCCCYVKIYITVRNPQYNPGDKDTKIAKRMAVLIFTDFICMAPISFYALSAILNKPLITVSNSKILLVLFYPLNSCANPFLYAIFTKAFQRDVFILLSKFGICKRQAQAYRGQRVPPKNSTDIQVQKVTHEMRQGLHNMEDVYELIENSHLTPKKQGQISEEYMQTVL
Outline: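 TSHR-HEK293 cells (800/well) plated 18 h, then compounds with Ro20-1724 and TSH at 1.5 ng/mL final, 30 min at room temperature. cAMP quantified by HTRF (cAMP-d2/anti-cAMP-cryptate, 1 h); 15 concentrations in triplicate.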

[15] = qHTS assay to identify small molecule agonists of the sonic hedgehog signaling (Shh) pathway - cell viability counter screen (AID 1259366); note: nearly all actives have a fitted effect of over 50% in size
Outline: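 Cells are plated at 2,000 per well and left 4hr at 37C, 5% CO2 before compound addition. After 23hr of treatment, CellTiter-Fluor reagent is added for 1hr at 37C and fluorescence is measured.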

[16] = molecular target: Estrogen receptor beta (Homo sapiens) (UniProt Q92731); experiment: qHTS assay to identify small molecule agonists of the estrogen receptor beta (ER-beta) signaling pathway (AID 1259377; active = well fitted activation curve with a large enough effect in the signal ratio in the repeat runs, not every such curve was filed as active; the % refers to the signal ratio)
Sequence of Estrogen receptor beta (Homo sapiens) (Q92731 whole entry, looked up, the tested form may be a part): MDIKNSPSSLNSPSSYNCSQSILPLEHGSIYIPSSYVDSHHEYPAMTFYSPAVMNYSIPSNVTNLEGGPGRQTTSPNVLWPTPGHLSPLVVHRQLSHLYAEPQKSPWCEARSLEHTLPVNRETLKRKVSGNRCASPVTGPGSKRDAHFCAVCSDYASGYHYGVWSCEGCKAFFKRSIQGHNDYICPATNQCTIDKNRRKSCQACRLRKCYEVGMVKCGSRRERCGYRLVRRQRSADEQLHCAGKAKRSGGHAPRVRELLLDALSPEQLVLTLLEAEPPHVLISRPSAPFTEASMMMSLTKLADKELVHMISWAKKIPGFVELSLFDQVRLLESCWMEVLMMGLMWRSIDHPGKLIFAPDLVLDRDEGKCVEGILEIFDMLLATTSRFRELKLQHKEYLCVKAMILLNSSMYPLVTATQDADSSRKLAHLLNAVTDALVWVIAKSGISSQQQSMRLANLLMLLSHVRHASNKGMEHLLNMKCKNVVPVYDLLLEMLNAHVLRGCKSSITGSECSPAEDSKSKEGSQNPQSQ
Outline: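 Agonist mode cell assay in GripTite HEK293T cells expressing an ER-beta fusion that drives beta-lactamase from an Upstream Activator Sequence; 16 hr compound exposure at 37C, then 2 h LiveBLAzer B/G FRET substrate at room temperature, fluorescence read-out.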

[17] = molecular target: Estrogen receptor beta (Homo sapiens) (UniProt Q92731); experiment: qHTS assay to identify small molecule antagonists of the estrogen receptor beta (ER-beta) signaling pathway (AID 1259378; active = well fitted inhibition curve with a large enough effect in the signal ratio in the repeat runs, not every such curve was filed as active; the % refers to the signal ratio)
Outline: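 ER-beta-UAS-bla HEK293T cells in 2% charcoal-stripped FBS medium treated with compound plus 1nM final 17-beta-estradiol for 16 hr at 37C. Beta-lactamase reporter read by FRET substrate fluorescence after 2 hours at room temperature.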

[18] = molecular target: Estrogen receptor (Homo sapiens) (UniProt P03372); experiment: qHTS assay to identify small molecule agonists of the estrogen receptor alpha (ER-alpha) signaling pathway in the presence of an antagonist (AID 1259383; calls by dose curve; note: top concentration of the series differs between compounds; nearly all actives have a fitted effect of over 15% in size)
Outline: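 Readout was ERE-driven luciferase luminescence in VM7Luc4E2 cells, which express full-length ER-alpha endogenously. Compounds were tested at 15 concentrations for 22hr alongside 10.0nM ICI-182,780 (final concentration).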

Measured: Potency

CCOC(=O)N1CCC(Nc2ccc(Cl)cc2N)CC1
active: [8] 2.98 µM
not listed: [15] | [16] | [17] | [18]
inactive: all other assays above

Cc1cccc2sc(N)nc12
not listed: [11] | [18]
inactive: all other assays above

CC1CCc2nccnc21 (configuration not stated)
not listed: [11] | [13] | [14] | [15]
inactive: all other assays above

CC(C)C(O)C(C)(C)CO (configuration not stated)
active: [3] 9.99 µM
not listed: [9] | [10] | [11] | [15] | [16] | [17] | [18]
inactive: all other assays above

CCC(CO)(CO)[N+](=O)[O-]
not listed: [7] | [11] | [16] | [17]
inactive: all other assays above

CCCCCCCC/C=C\CCCCCCCC(=O)OCCO
active: [8] 36.2 µM
not listed: [10] | [11] | [12] | [17]
inactive: all other assays above

CCSC(=O)N(CC)CC
not listed: [9] | [11] | [17] | [18]
inactive: all other assays above
